# PubChem BioAssay
# Molecular target: Neurogenic locus notch homolog protein 3 (Homo sapiens) (UniProt Q9UM47)
# Test: small molecules binding NOTCH3 protein – biochemical, 635/667 nm fluorescence, primary screen (AID 1096)
# Settings: small-molecule microarray, 635 nm fluorescence, higher = more signal
# Neurogenic locus notch homolog protein 3 (Homo sapiens), sequence (Q9UM47 whole entry, looked up): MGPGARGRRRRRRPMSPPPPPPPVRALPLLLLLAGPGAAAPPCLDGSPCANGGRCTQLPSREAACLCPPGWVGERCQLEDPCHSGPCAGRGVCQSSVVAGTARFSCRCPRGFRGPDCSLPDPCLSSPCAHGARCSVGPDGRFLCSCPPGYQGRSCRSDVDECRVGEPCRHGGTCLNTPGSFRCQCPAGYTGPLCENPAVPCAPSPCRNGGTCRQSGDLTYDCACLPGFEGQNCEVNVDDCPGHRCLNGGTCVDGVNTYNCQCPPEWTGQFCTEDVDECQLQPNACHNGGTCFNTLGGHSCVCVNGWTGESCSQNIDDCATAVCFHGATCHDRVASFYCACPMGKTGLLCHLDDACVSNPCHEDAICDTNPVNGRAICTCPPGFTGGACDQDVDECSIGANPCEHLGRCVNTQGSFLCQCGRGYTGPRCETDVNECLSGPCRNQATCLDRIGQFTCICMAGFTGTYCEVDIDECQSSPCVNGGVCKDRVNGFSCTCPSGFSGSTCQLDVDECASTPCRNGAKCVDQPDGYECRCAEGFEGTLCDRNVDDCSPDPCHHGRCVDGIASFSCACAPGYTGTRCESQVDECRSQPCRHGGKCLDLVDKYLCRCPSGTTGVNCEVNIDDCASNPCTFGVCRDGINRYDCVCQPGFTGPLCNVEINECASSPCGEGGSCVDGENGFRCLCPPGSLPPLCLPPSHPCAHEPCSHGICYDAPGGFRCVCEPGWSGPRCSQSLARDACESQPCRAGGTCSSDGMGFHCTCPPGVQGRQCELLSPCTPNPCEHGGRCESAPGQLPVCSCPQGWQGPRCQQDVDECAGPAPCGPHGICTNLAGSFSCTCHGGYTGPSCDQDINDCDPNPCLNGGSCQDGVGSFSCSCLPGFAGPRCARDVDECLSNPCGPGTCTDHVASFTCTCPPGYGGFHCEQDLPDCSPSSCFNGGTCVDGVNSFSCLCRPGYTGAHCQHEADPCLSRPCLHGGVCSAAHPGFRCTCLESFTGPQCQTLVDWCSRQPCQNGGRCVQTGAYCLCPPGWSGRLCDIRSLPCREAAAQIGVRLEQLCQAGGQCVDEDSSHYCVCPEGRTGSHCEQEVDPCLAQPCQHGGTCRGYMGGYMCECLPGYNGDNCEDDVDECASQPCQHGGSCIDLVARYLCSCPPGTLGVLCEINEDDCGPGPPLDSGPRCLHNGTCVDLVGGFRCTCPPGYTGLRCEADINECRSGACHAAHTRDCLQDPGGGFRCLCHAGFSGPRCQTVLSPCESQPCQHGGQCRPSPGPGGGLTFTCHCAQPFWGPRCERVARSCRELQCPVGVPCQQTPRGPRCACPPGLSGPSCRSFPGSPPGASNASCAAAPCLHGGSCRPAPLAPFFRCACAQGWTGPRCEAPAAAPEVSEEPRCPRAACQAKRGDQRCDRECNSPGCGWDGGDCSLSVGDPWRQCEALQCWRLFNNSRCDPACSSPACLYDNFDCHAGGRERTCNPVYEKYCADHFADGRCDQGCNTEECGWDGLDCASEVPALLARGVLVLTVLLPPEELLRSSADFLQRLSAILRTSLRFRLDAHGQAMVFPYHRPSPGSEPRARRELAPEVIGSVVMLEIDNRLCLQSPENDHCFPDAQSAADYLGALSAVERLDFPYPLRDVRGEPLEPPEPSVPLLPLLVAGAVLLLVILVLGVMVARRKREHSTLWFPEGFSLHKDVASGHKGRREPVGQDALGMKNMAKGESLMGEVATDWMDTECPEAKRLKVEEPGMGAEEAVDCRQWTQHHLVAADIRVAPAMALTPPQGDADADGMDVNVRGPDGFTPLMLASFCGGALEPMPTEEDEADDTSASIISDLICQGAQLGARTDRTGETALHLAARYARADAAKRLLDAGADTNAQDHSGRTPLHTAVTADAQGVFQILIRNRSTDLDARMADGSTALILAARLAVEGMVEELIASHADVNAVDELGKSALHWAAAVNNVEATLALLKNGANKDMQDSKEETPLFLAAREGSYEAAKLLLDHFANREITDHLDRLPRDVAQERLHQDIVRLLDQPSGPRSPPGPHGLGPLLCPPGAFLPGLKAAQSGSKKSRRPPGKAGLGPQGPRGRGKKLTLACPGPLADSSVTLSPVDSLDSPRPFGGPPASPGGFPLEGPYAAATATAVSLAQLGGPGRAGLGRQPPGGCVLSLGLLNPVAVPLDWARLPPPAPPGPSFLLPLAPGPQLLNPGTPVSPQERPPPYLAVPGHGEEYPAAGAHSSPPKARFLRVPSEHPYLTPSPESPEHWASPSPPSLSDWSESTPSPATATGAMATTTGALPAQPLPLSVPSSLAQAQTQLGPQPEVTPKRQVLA
row,Structure (SMILES),composite z-score
1,CC(C)C(O)C1C=CC2C(=O)N(c3ccccc3)C(=O)C2N1Nc1ccccc1 (configuration not stated),1.07
2,CC(C)C(CO)N1C(=O)[C@@H]2[C@H]3C(=O)OCC=C[C@H]3OC23C=CCN(c2ccc(Cl)cc2)C(=O)[C@@H]13 (some centres not stated),-0.271
3,CCOC(=O)C[C@H]1[C@H](OC(=O)Cc2ccc3c(c2)OCO3)[C@@H](NC(=O)c2ccc3ccccc3n2)c2cc(OCCCO)ccc2N1C(=O)c1ccc2ccccc2n1,0.497
4,CCCC=C(CCC)[C@@H](NC(=O)C(C)(C)C)c1ccc(C(=O)OC)cc1,0.803
5,COC(=O)[C@@]1(Cc2ccccc2)[C@H]2c3cc(C(=O)N4CCCC4)n(CCc4ccccn4)c3C[C@H]2CN1C(=O)c1ccccc1,0.915
6,CC(C)c1ccc(NN2C(C(O)c3ccc(C#N)cc3)C=CC3C(=O)N(c4ccccc4)C(=O)C32)cc1 (configuration not stated),1.07
7,COc1ccc([Si](C)(C)[C@H]2[C@H](CC(=O)N3Cc4ccccc4C[C@H]3CO)O[C@@]3(C(=O)N(Cc4ccc(N5CCOC5=O)cc4)c4ccccc43)[C@@H]2C)cc1,1.11
